The panel holds about 83,000 compounds, 20% with a hit somewhere; the sample as a whole holds those more often.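 The test compound was applied at a single concentration to cells in 96-well plates for 48 hours, and percent growth was recorded.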 A number with no mark means an inactive call. Active and inactive are the calls of the source. Rule for the calls: active = growth percent below 10; inactive = the rest.
How the values were obtained:
Assay in all cases: NCI-60 one-dose screen, 48 h (100 = growth as untreated, 0 = no growth, -100 = all killed)
Conditions in all cases: 10 µM unless noted
[1] = system: DU-145 prostate
[2] = system: K-562 leukemia
[3] = system: MALME-3M melanoma
[4] = system: MDA-MB-231 breast
[5] = system: RXF 393 renal
[6] = system: SF-268 CNS
[7] = system: SF-295 CNS
[8] = system: SF-539 CNS
[9] = system: UACC-257 melanoma
[10] = system: M14 melanoma
[11] = system: HCT-15 colon
[12] = system: HT29 colon
[13] = system: SNB-75 CNS
[14] = system: SNB-19 CNS
[15] = system: U251 CNS
[16] = system: PC-3 prostate
[17] = system: SK-MEL-5 melanoma
[18] = system: UACC-62 melanoma
[19] = system: LOX IMVI melanoma
[20] = system: SK-MEL-28 melanoma

Row | Structure (SMILES) | growth [1] | growth [2] | growth [3] | growth [4] | growth [5] | growth [6] | growth [7] | growth [8] | growth [9] | growth [10] | growth [11] | growth [12] | growth [13] | growth [14] | growth [15] | growth [16] | growth [17] | growth [18] | growth [19] | growth [20]
1 | COc1cc(OC)c2sc(-c3ccc(-n4cncc4-c4cc(OC)c(OC)c(OC)c4)cc3)nc2c1 | 78.3% | 45.7% | 61.7% | 54.4% | 4.25% (active) | 61% | 60.6% | 62.1% | 59.8% | 69% | 41.3% | 44.5% | 82.9% | 49.7% | 43.1% | 34.4% | 20.9% | 43.8% | 57.7% | 73%
2 | Cc1nc2ccccc2c(/C=C/c2ccccc2)c1C(=O)/C=C/c1ccccc1 | 12.6% | 9.41% (active) | 37.5% | 29.8% | 21.1% | 40.2% | 45.8% | 8.18% (active) | 9.71% (active) | 22.5% | 1.8% (active) | 6.72% (active) | 19.7% | 47.7% | -25.3% (active) | 35.1% | 45% | 29.8% | -64.1% (active) | 24.2%
3 | C#CC#CC#CC#CC#CC#CC#CC#CC[C@@H]1OC[C@@H](COC(=O)O[C@@H](C(=O)O[C@H]2C[C@@]3(O)[C@@H](OC(=O)c4ccccc4)[C@@H]4[C@]5(OC(C)=O)CO[C@@H]5C[C@H](O)[C@@]4(C)C(=O)[C@H](OC(C)=O)C(=C2C)C3(C)C)[C@@H](NC(=O)c2ccccc2)c2ccccc2)O1 | 102% | 7.18% (active) | 37.4% | 5.64% (active) | -12.3% (active) | 94.5% | 0.0837% (active) | -8.27% (active) | 95.5% | -6.06% (active) | 11% | 101% | 90.1% | 14.9% | 96.3% | 11.1% | 22.1% | 25.2% | 22.2% | 55.4%
4 | C=C(C)[C@@H]1CC[C@]2(C(N)=O)CC[C@]3(C)[C@H](CC[C@@H]4[C@@]5(C)CC[C@H](OCCC#N)C(C)(C)[C@@H]5CC[C@]43C)[C@@H]12 | 94.7% | 74.3% | 101% | 73.2% | 86.8% | 74.1% | 79.5% | 91.6% | 101% | 90.2% | 80.9% | 84.7% | 85.9% | 81.2% | 87.7% | 68.8% | 93.3% | 67.1% | 87.1% | 92.8%
5 | O=C(NNC(=O)c1ccc(NC(=O)c2ccccn2)cc1)Nc1ccc2ccccc2c1 | 110% | 106% | 123% | 115% | 116% | 101% | 103% | 69% | 120% | 115% | 105% | 109% | 109% | 91.8% | 101% | 107% | 102% | 108% | 115% | 110%
6 | COC(=O)c1c2c(c(C)[n+]([O-])c1C)C(=O)C(NCc1cccc(Cl)c1)=CC2=O | 38.3% | 6.86% (active) | -96.2% (active) | 3.99% (active) | 34.3% | 16.2% | 42.5% | 4.07% (active) | -37.5% (active) | 1.44% (active) | 7.55% (active) | 5.87% (active) | 127% | 9.37% (active) | -6% (active) | 4.17% (active) | -77.7% (active) | -42.6% (active) | 11.7% | 63%
7 | Cc1ccc(C)c2c(C)c(C(=O)Nc3cccc(-n4cccn4)c3)oc12 | 76.5% [50 µM] | 37.1% [50 µM] | 67.6% [50 µM] | 76.9% [50 µM] | 79.6% [50 µM] | 67.4% [50 µM] | 66% [50 µM] | 85.2% [50 µM] | 92.9% [50 µM] | 63.5% [50 µM] | 49% [50 µM] | 48.2% [50 µM] | 86.6% [50 µM] | 87.2% [50 µM] | 70.9% [50 µM] | 38.8% [50 µM] | 44.3% [50 µM] | 73.9% [50 µM] | 62.2% [50 µM] | 86.7% [50 µM]
8 | O=C(CCCCCCN1CC(=O)N2[C@H](c3ccc(Cl)cc3)c3[nH]c4ccccc4c3C[C@@H]2C1=O)NO | 72.2% | 25.2% | 23% | 68.9% | 65.7% | 85.1% | 85.6% | 57% | 36.4% | 61.7% | 109% | 67.5% | 30.2% | 69.6% | 53% | 48.2% | 43.8% | 21% | 27.1% | 45.3%
9 | Cc1ccc(C=C2C(=O)NC(=O)NC2=O)cc1 | 108% | 86.1% | 101% | 118% | 113% | 100% | 104% | 111% | 94% | 101% | 104% | 103% | 92.5% | 106% | 99% | 95.9% | 100% | 102% | 98.6% | 107%
10 | C/C(Cc1ccc(Cl)cc1)=C(\c1ccc(OCCCN(C)C)cc1)c1ccc(OC(=O)Cc2ccccc2)cc1 | 106% | 91.8% | 111% | 108% | 109% | 97.6% | 100% | 105% | 103% | 109% | 103% | 78.8% | 92.8% | 105% | 112% | 96.5% | 102% | 105% | 99.2% | 103%
11 | O=C(O)c1cn(C2CC2)c2cc(N3CCN(C(=O)Nc4nc(-c5ccc(Br)cc5)cs4)CC3)c(F)cc2c1=O | 17% | 18% | 29.3% | 28.9% | 25.2% | 24.2% | 19.5% | 23.6% | 3.57% (active) | 23.7% | 14.3% | 9.27% (active) | 24% | 19.7% | 12.7% | 19.2% | -41% (active) | -1.55% (active) | -9.03% (active) | 42.2%
12 | COc1ccc2nc(Cl)c(/C=C3\CC(c4ccccc4)=NN(c4ccccc4)C3=O)cc2c1 | 76.8% | 83.9% | 45.2% | 51.7% | 10.9% | 51.9% | 62.6% | 13.1% | 75.2% | 94.1% | 84.5% | 82.5% | 19.8% | 20.3% | 55.6% | 66.1% | 78.2% | 71.8% | 78.3% | 85.8%
13 | C=CCC(CCCC)(C(=O)OCC)C(=O)OCC | 121% | 104% | 106% | 105% | 105% | 113% | 113% | 100% | 100% | 96.8% | 96% | 102% | 77.2% | 99% | 102% | 94.8% | 113% | 99.6% | 99.7% | 115%
14 | COc1cc2nc3sc(C(=O)Nc4ccc(C(=O)OC(C)C)cc4)c(C(=O)Nc4ccc(Cl)cc4C)n3c(=O)c2cc1OC | 13.2% | 56.4% | 43.9% | 86.9% | 83.8% | 64.5% | 42% | 104% | 118% | 77.7% | 93.7% | 41.2% | 48% | 96.9% | 66.3% | 30.2% | 73% | 67.6% | 69.7% | 101%
15 | O=C(C1CCCCC1)[C@@H]1[C@]2(C(=O)NC3CCCCC32)[C@@H]2CCCN2[C@@]12C(=O)NC1CCC(Cl)CC12 (stereo not given in full) | -98% [100 µM] (active) | -66% [100 µM] (active) | -66.4% [100 µM] (active) | -71.7% [100 µM] (active) | -66.6% [100 µM] (active) | -77.4% [100 µM] (active) | -92.5% [100 µM] (active) | -93.3% [100 µM] (active) | -77.8% [100 µM] (active) | -83.2% [100 µM] (active) | -83.4% [100 µM] (active) | -85.2% [100 µM] (active) | -68.8% [100 µM] (active) | -92.5% [100 µM] (active) | -90.6% [100 µM] (active) | -87.9% [100 µM] (active) | -97.1% [100 µM] (active) | -95.4% [100 µM] (active) | -83.4% [100 µM] (active) | -83% [100 µM] (active)
